Reference: PubChem BioAssay AID449762 (Southern Research Specialized Biocontainment Screening …, 2010)
In all, about 330,000 compounds went through this assay and about 1,900 (0.58%) were called active. Roughly 4% stayed inconclusive and do not appear here. No stated cut-off is given here; in the data, inconclusive means inhibition above about 70% without an active follow-up result; inactive means below that. These entries were drawn from the full list. Entries with a potency or affinity are not part of this list.

Experiment: M. tuberculosis growth inhibition, HTS (AID 449762);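 further: bacterial growth assessed after seven days of incubation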
Settings: M. tuberculosis H37Rv growth inhibition, 7H9 media; at 25 µM; active compounds read high

Compound	inhibition
Cc1c(Cl)c([N+](=O)[O-])nn1CCCC(=O)Nc1ccc(Cl)cc1Cl	5.86% (inactive)
CC1=NOC(=O)/C1=C\c1ccc(-c2cccc(Cl)c2)o1	60.5% (inactive)
CC1=NOC(=O)/C1=C\c1ccc(-c2ccc(Br)cc2C(=O)O)o1	-4.04% (inactive)
Cc1c(NC(=S)Nc2cccc(Cl)c2)c(=O)n(-c2ccccc2)n1C	7% (inactive)
Cc1cccc(NC(=O)CN2CCN(C(=O)COc3cccc(Br)c3)CC2)c1C	1.13% (inactive)
CCOC(=O)c1sc(SCC(=O)Nc2ccc(N(C)C)cc2)nc1N	1.23% (inactive)
CCOC(=O)CSc1nnc(N)s1	-0.59% (inactive)
CCOC(=O)c1sc(NCCNc2nc(C)c(C(=O)OCC)s2)nc1C	-6.54% (inactive)
COc1ccc(NC(=O)CSc2nc(N)c(C(=O)Nc3ccc(N(C)C)cc3)s2)cc1	15.8% (inactive)
COc1cccc(CN(C)CC(=O)Nc2c(C)cccc2C(C)C)c1	1.22% (inactive)
O=C(c1csc2ccccc12)N1CCN(c2ccc(Cl)c(Cl)c2)CC1	2.65% (inactive)
N[C@@H](Cc1cc(Br)c(O)c(Br)c1)C(=O)O	1.75% (inactive)
N[C@@H](Cc1ccc(N(CCCl)CCCl)cc1)C(=O)O	-2.59% (inactive)
NC(CS(=O)O)C(=O)O (stereo not given)	5.82% (inactive)
N[C@@H](Cc1cc(I)c(O)c(I)c1)C(=O)O	-4.28% (inactive)
Cc1ccc(C(=O)NCC(=O)OCC(=O)c2ccc(Cl)s2)cc1	13.4% (inactive)
O=C(NC1CCSc2ccccc21)c1cc(S(=O)(=O)N2CCOCC2)ccc1F (stereo not given)	-1.41% (inactive)
O=C(NC1CC1)c1cc(=O)c2ccccc2o1	-13.4% (inactive)
COc1cc2c(cc1Cl)C(=O)C(F)(c1ccccc1)C(=O)N2 (stereo not given)	-6.77% (inactive)
COc1ccc(OC)c(NC(=O)c2ccc(CSc3nnc(C)s3)cc2)c1	49.4% (inactive)

Compound	inhibition
Cc1nnc(SCc2ccc(C(=O)Nc3cc(Cl)ccc3C)cc2)s1	-1.77% (inactive)
CCOc1ccc(NC(=O)CSc2nnc(COc3c(C)cccc3C)o2)cc1	-12.7% (inactive)
COc1cc(NC(=O)Cc2ccccc2)c(C(=O)O)cc1OC	5.42% (inactive)
COc1ccc(-n2nnnc2CNC(=O)C(=O)c2c[nH]c3ccccc23)cc1	1.52% (inactive)
COc1ccc(-c2c(-c3ccccc3OC)sc3ccccc23)cc1OC	11.5% (inactive)
CCOC(=O)Cc1cn(C(=O)OC(C)(C)C)c2ccccc12	-4.41% (inactive)
CC(=O)c1ccc(NC(=O)CNCc2cccs2)cc1	-3.9% (inactive)
Cc1ccc(NC(=O)CNCc2cccs2)c(Br)c1	1% (inactive)
CSCCC(NC(=O)c1ccco1)C(=O)NC1CCC(C)CC1 (stereo not given)	-5.12% (inactive)
O=S(=O)(c1ccc2c(c1)OCCO2)C1CCC(S(=O)(=O)c2c(F)cccc2F)CC1 (stereo not given)	-1.16% (inactive)
CC[n+]1c(/C=C/N(C)c2ccccc2)oc2ccc(F)cc21	-7.16% (inactive)
CC[n+]1c(/C=C/N(C)c2ccccc2)oc2ccc(Cl)cc21	-7.91% (inactive)
COC(=O)c1ccc(NC(=O)CSc2nnc(C)n2CC2CCCO2)cc1 (stereo not given)	-1.12% (inactive)
CC(OC(=O)c1cccc(NS(C)(=O)=O)c1)C(=O)Nc1ccc2c(c1)OCO2 (stereo not given)	-1.53% (inactive)
Cc1cc(C(=O)N/N=C/c2c(C)nn(-c3ccccc3)c2C)n[nH]1	-1.35% (inactive)
Cc1nn(-c2ccccc2)c(C)c1/C=N/NC(=O)c1cc(O)cc(O)c1	0.86% (inactive)
Cc1ccc(-n2c(SCC(=O)N/N=C/c3c(C)nn(-c4ccccc4)c3C)nc3ccccc3c2=O)cc1	12% (inactive)
Cc1ccc(/C=N/NC(=O)CSc2nc3ccccc3c(=O)n2-c2ccccc2C)s1	6.56% (inactive)
CCCCNC(=O)CSc1nnc(Cc2ccc(Cl)c(Cl)c2)c(=O)[nH]1	4.24% (inactive)
O=c1ccc(=O)n2n1CC(O)C2	1.79% (inactive)

Compound	inhibition
Cc1cc(Cl)c(S(=O)(=O)Nc2ccc(S(=O)(=O)N3CCOCC3)cc2)cc1OCC(N)=O	5.99% (inactive)
CC(C)Cn1c(N)c(C(=O)COC(=O)Cc2cccc(C(F)(F)F)c2)c(=O)n(C)c1=O	3% (inactive)
CCOC(=O)N/N=C(C)/C=C/c1ccccc1	-3.41% (inactive)
Cc1ccc(OCC(=O)NCc2cccnc2)cc1	-0.13% (inactive)
CC1CCN(C(=O)c2ccc(CSc3nc4ccncc4n3Cc3ccc(F)cc3)cc2)CC1	-5.51% (inactive)
CCCOc1ccc(CC(=O)NCC2(c3ccccc3)CCOCC2)cc1OC	5.05% (inactive)
Cc1ccc(N(CC(=O)NC2CCCC2)C(=O)CCC(=O)Nc2nccs2)cc1C	-7.45% (inactive)
O=C(CN1CCC(n2nnc3ccccc32)CC1)NCc1cccs1	-0.03% (inactive)
C=CCNC(=O)CN1CCC(n2nnc3cc(C(F)(F)F)ccc32)CC1	-4.99% (inactive)
O=C(CN1C(=O)/C(=C/c2ccccc2)SC1=S)NC1C=CS(=O)(=O)C1 (stereo not given)	2.53% (inactive)
COc1cccc(C2C3=C(N=c4s/c(=C\c5ccc(O)cc5)c(=O)n42)c2ccccc2CC3)c1OC (stereo not given)	65.1% (inactive)
COc1cccc(C2C3=C(N=c4s/c(=C\c5ccccc5O)c(=O)n42)c2ccccc2CC3)c1OC (stereo not given)	4.34% (inactive)
COc1ccccc1NC(=O)c1ccccc1C(=O)N(C)Cc1ccccc1	-2.3% (inactive)
Cc1cc(C)nc(SCC(=O)O)n1	0.26% (inactive)
O=C(c1ccc2nc[nH]c2c1)N1CCc2ccccc2C1	-3.52% (inactive)
Cc1ccc(NC(=O)CN(C)C(=O)Cn2ncc(Cl)c(Cl)c2=O)cc1	28.7% (inactive)
CCC(=O)Nc1ccc(C(=O)Cn2ncc(Cl)c(Cl)c2=O)cc1	-3.99% (inactive)
COc1ccc(CCC(=O)NCCCNC(=O)CCc2ccc(OC)cc2)cc1	8.41% (inactive)
CCCCc1cc(=O)oc2cc(C)cc(OC(C)C(=O)NC(Cc3c[nH]c4ccc(O)cc34)C(=O)O)c12 (stereo not given)	-11.4% (inactive)
O=C(COC(=O)c1ccccc1Br)Nc1ccc(F)cc1	45.4% (inactive)
